Shown are actives, neighbours in structure and some others; about 21% of the full set was active somewhere.
AMA1 RON2 block – disrupts binding of P. falciparum AMA1 to RON2; AlphaScreen AMA1-biotinylated RON2 peptide binding; Potency, µM (series often up to 58.2 µM), for the others: top-dose activity change, negative = inhibition, most hits filed as inhibitors; 360,000 tested, 0.2% active; AID 720542;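 further: potency means the concentration at half of the fitted maximal effect; 0% = vehicle wells and -100% = peptide control; nearly all actives have a fitted effect of over 45% in size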
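AMA1 (3D7) with his tag at 25 nM final met compounds first, then biotinylated RON2 peptide at 25 nM; detection used donor plus acceptor beads, 10 µg/mL apiece, read by AlphaScreen after 30 min at room temperature.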
Shiga inhibitor – inhibitors of Shiga toxin in Vero cells. Vero cells, Shiga toxin protein synthesis inhibition reporter. inhibition, % at 38.7 µM. 290,000 tested, 9.2% active; in the data active means inhibition mostly above about 28%, no sharp cut-off; inactive means mostly below about 43%; further: 0% is about no effect
HCV inhibitor – inhibitors of hepatitis C virus infection. Potency, µM (doses to about 41.8 µM), for the others: at the top dose activity change, negative = inhibition, usual class: inhibitors. Huh7.5.1 HCVcc-Cre infection, luciferase reporter, 44 h. 340,000 tested, 3.4% active; further: potency means the concentration at half of the fitted maximal effect; on the % scale 0 is the no-effect control and ±100 the full control effect
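Reporter virus HCVcc-Cre (~0.5 moi) infects cells exposed to compound; seeding density 1,000 cells/well with 4 h settling beforehand. Luminescence, 15 sec read, taken 44 h post-infection following a 15 min RT substrate incubation.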
Pf growth 96h – P. falciparum growth inhibition at 96 hours; AID 504834; P. falciparum luciferase reporter growth, 96 h; Potency, µM (titrated, usually from 28.7 µM), for inactives: at the highest dose activity change, negative = inhibition, most hits filed as inhibitors; 320,000 tested, 6.9% active; further: potency means the concentration at half of the fitted maximal effect; on the % scale 0 is the no-effect control and ±100 the full control effect
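Plates of compound plus infected erythrocytes (2% hematocrit, 0.05% parasitemia final) incubate 96 hours, 37 C, 5% CO2. Detection reagent added; reduced luminescence from the parasites' luciferase reporter flags inhibition.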
Pf growth 48h – P. falciparum growth inhibition at 48 hours (one generation); AID 504832; P. falciparum luciferase growth in erythrocytes, 48 h; 310,000 tested, 5.9% active; Potency, µM (top dose mostly 28.7 µM), for inactives: at the highest dose activity change, negative = inhibition, usual class: inhibitors; further: potency means the concentration at half of the fitted maximal effect; on the % scale 0 is the no-effect control and ±100 the full control effect
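Parasite viability was followed by luminescence of a genomically integrated firefly luciferase. Cultures held 0.1% parasitemia at 2% hematocrit (final), incubated under 5% CO2 at 37 C.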
Cycloheximide cs – counter-screen hit for Shiga toxin inhibitors, cycloheximide | max response, % | cell reporter, cycloheximide protein synthesis inhibition counterscreen | 300,000 tested, 12% active | AID 2314; in the data active means max response mostly above about 13%, no sharp cut-off; inactive means mostly below about 14%; further: read at 38.3 µM for the half of the compounds with a filed dose; 0% is about no effect
* marks the source's active call; other numbers are inactive results; [ ] = remark or other dose. Unless noted, the call rests on the fitted dose curve; in most records, active means well fitted curve in the direction sought with a large enough effect; inconclusive means small, poorly fitted or top-dose-only effect, or another doubt; inactive means no such curve, though single readings can be large; an effect the other way counts as inactive or inconclusive.

For CCc1nc2sccc2c(=O)[nH]1 the results were AMA1 RON2 block -0.4%, Shiga inhibitor -5.4, HCV inhibitor 0.6%, Pf growth 96h -45.9%[1.15 µM], Pf growth 48h 8.8% and Cycloheximide cs -4.4.
`CCc1ccc2[nH]c3nc(C)cc(C)c3c(=O)c2c1` gave AMA1 RON2 block 18.4%, Shiga inhibitor -3.7, HCV inhibitor 0.6%, Pf growth 96h 0.0%, Pf growth 48h 3.29µM* and Cycloheximide cs 20.5*.
Screening CNc1c2cccc(C)c2nc2c(C(=O)NCCN(C)C)cccc12 returned AMA1 RON2 block -20.0% and HCV inhibitor 1.41µM*.
For C/C(=N\NC(=O)c1ccccc1)c1c(O)n(C2CCCCC2)c(=O)[nH]c1=O the results were AMA1 RON2 block 83.9%, Shiga inhibitor 66.9*, HCV inhibitor 4.7%, Pf growth 96h -8.5%, Pf growth 48h 14.1% and Cycloheximide cs 40.8*.
COC(=O)c1ccc(N2OC3(C)C=CC2CC3)cc1 (stereo unspecified) was read as AMA1 RON2 block -10.5%, Shiga inhibitor active, HCV inhibitor -1.5%, Pf growth 96h 59.7%, Pf growth 48h 121.5% and Cycloheximide cs 56.1*.
Screening Oc1ccc(Cl)cc1C(C#Cc1ccccc1)N1CCOCC1 (stereo unspecified) returned AMA1 RON2 block -5.4%, Shiga inhibitor -2.4, HCV inhibitor 0.0%, Pf growth 96h 10.4µM*, Pf growth 48h inconclusive and Cycloheximide cs 10.0.
`COc1cccc(C2N=C(c3ccccc3C)NO2)c1OC` (stereo unspecified) gave AMA1 RON2 block -6.6%, Shiga inhibitor 51.2*, HCV inhibitor -10.6%, Pf growth 96h 79.4%, Pf growth 48h 63.4% and Cycloheximide cs 27.2*.
`CS(=O)(=O)c1ccc(S(=O)(=O)N2CCN(C(=O)C(O)c3ccccc3)CC2)cc1` (stereo unspecified) gave AMA1 RON2 block 5.0%.
Screening COc1cccc(CNC(=O)C(NS(=O)(=O)c2ccc3c(c2)CCN3C(C)=O)C(C)C)c1 (stereo unspecified) returned AMA1 RON2 block 11.5%, Shiga inhibitor 29.4, HCV inhibitor 0.4%, Pf growth 96h -10.5%, Pf growth 48h -9.7% and Cycloheximide cs 23.6*.
`COC(=O)C1=C(CS(=O)(=O)c2cc(OC)ccc2OC)NC(=O)NC1c1ccc(O)c(OC)c1` (stereo unspecified) gave AMA1 RON2 block -5.2%, Shiga inhibitor 0.4, HCV inhibitor 17.7%, Pf growth 96h 10.4µM*, Pf growth 48h 15.6% and Cycloheximide cs -5.3.
Screening CCS(=O)(=O)N1CCN(C(C)CCc2ccccc2)CC1 (stereo unspecified) returned AMA1 RON2 block inconclusive, Shiga inhibitor 16.9, HCV inhibitor -0.6%, Pf growth 96h 3.29µM*, Pf growth 48h -6.5% and Cycloheximide cs -3.9.
`Fc1ccc(N2CCN(Cc3cc4c(cc3Br)OCO4)CC2)cc1` gave AMA1 RON2 block inconclusive, Shiga inhibitor -20.8, HCV inhibitor -7.5%, Pf growth 96h inconclusive, Pf growth 48h 209.3% and Cycloheximide cs 6.5.
Screening O=C(N/N=C/c1ccc2c(c1)OCO2)/C(=C/c1ccc2c(c1)OCO2)NC(=O)c1ccccc1 returned AMA1 RON2 block 47.8%, Shiga inhibitor -0.7, HCV inhibitor 5.8%, Pf growth 96h 0.2%, Pf growth 48h -0.7% and Cycloheximide cs 1.4.
For CCC(Cc1c(I)cc(I)c(O)c1I)C(=O)O (stereo unspecified) the results were Pf growth 96h 4.3% and Pf growth 48h -15.9%.
Screening COc1ccccc1C(=O)Nc1ccccc1C(=O)NCc1ccco1 returned AMA1 RON2 block -9.6%, Shiga inhibitor 10.6, HCV inhibitor 0.6%, Pf growth 96h 14.5%, Pf growth 48h 4.5% and Cycloheximide cs 32.3*.
`O=C(N/N=C/c1ccc(-c2cccc(C(F)(F)F)c2)o1)c1cccc(F)c1` gave AMA1 RON2 block 24.9%, Shiga inhibitor 40.3*, HCV inhibitor inconclusive, Pf growth 96h inconclusive, Pf growth 48h 11.7µM* and Cycloheximide cs 32.2*.
O=C(Cn1ncc2c([nH]c3ccccc32)c1=O)NCCCN1CCN(c2ccccc2)CC1 was read as AMA1 RON2 block -11.1%, Shiga inhibitor 15.2, HCV inhibitor -14.6%, Pf growth 96h 2.7%, Pf growth 48h -16.0% and Cycloheximide cs 8.2.
Screening CCOc1ccc(-n2c(N)c(-c3nc4ccccc4[nH]3)sc2=S)cc1 returned AMA1 RON2 block 86.5%, Shiga inhibitor -13.2, HCV inhibitor inconclusive, Pf growth 48h -20.2% and Cycloheximide cs 7.8.
For CC(C)CN(C(=O)COC(=O)CCC(=O)c1ccc(F)cc1)c1c(N)n(Cc2ccccc2)c(=O)[nH]c1=O the results were AMA1 RON2 block -3.4%, HCV inhibitor 7.1%, Pf growth 96h 11.8% and Pf growth 48h -21.2%.
For COC(=O)c1cc(NC(=O)Nc2cccc(Cl)c2)ccc1Cl the results were AMA1 RON2 block -13.7%, Shiga inhibitor 73.1, HCV inhibitor 10µM*, Pf growth 96h 14.7µM*, Pf growth 48h 9.28µM* and Cycloheximide cs 21.8*.
Cc1ccc(C)c(C(O)c2ncc(-c3ccc(Cl)cc3)[nH]2)c1 (stereo unspecified) was read as AMA1 RON2 block -5.0%.
Clc1cccc(CNCCCSc2ncccn2)c1Cl was read as AMA1 RON2 block -0.8%, Shiga inhibitor -2.6, HCV inhibitor 23.5%, Pf growth 96h 11.6%, Pf growth 48h 0.0% and Cycloheximide cs 4.5.
Screening Cc1cc(C)c(C(=O)CSc2nnc(N)s2)cc1C returned AMA1 RON2 block -19.8%, Shiga inhibitor 21.5, HCV inhibitor -25.0%, Pf growth 96h 57.5%, Pf growth 48h 38.6% and Cycloheximide cs 25.9*.
`CC(=O)c1cccc(CN2CCC(n3nccc3NC(=O)c3ccc4c(c3)OCO4)CC2)c1` gave AMA1 RON2 block -3.1%, Shiga inhibitor -5.8, Pf growth 96h -18.7%, Pf growth 48h 0.0% and Cycloheximide cs -3.7.
CCOC(=O)C1=C(O)C(=O)N(Cc2cccnc2)C1c1ccc(OC)cc1 (stereo unspecified) was read as AMA1 RON2 block -8.3%, Shiga inhibitor -7.1, HCV inhibitor 7.0%, Pf growth 96h -52.9%[5.75 µM], Pf growth 48h 21.4% and Cycloheximide cs 0.9.
Screening Cc1c(C(=O)N2CCc3ccccc3C2)oc2ccc(S(=O)(=O)N3CCCCCC3)cc12 returned AMA1 RON2 block -26.2%, Shiga inhibitor 1.7, HCV inhibitor 8.91µM*, Pf growth 96h inconclusive, Pf growth 48h inconclusive and Cycloheximide cs -4.6.
C/C(=N\NC(=O)c1cccc(S(=O)(=O)N2CCOCC2)c1)c1ccc(C#N)cc1 was read as AMA1 RON2 block 4.9%, Shiga inhibitor -6.4, Pf growth 96h -7.4%, Pf growth 48h -24.1% and Cycloheximide cs 4.2.

Compound activity: PubChem, National Center for Advancing Translational Sciences (NCATS)
